The structures appear in SMILES notation. Activity calls are given as the source filed them. How the calls were made is not given here.

This experiment can be described thus: Pseudomonas biofilm growth suppression – PAO1 strain, BacTiter-Glo luminescence, LB-PBS, primary screen (AID 1144). The following applies: P. aeruginosa PAO1 biofilm, 12 h, higher = more signal.
As for `CC#CCOCCC=C1c2ccccc2[C@@H](OC)[C@@H]1C`, the z-score is -0.445 (inactive).

As for `CCO[C@H](c1cc(OC)cc([N+](=O)[O-])c1OC)[C@H](C)[C@@H](OC)[C@H](C)C=CCC(=O)OC`, the z-score was -0.378 (inactive). The result for `O=C1[C@H]2[C@H]3[C@H](O)[C@H](O)CC(=NOC[C@@H](O)COCc4ccco4)[C@@H]3CC[C@H]2C(=O)N1c1cccc(Oc2ccccc2)c1` reads 0.626 (inactive). The result for `COC(=O)[C@@H]1CC[C@H](C)[C@@H](c2ccc(Br)cc2)N1C[C@@H](O)CN=[N+]=[N-]` reads -1.91 (inactive); that for `CCOC(=O)[C@H](Cc1ccccc1)NC(=O)CCC1CC(OC(=O)NCc2cccc3ccccc23)CC2(CCCC(COC(=O)NCC3CCCCC3)O2)O1` (stereo partly specified), -0.441 (inactive). The result for `C#CCCCON=C1[C@H]2CCn3c(=O)n([C@@H](CC)c4ccccc4)c(=O)n3[C@H]2[C@H](O)[C@@H]2O[C@H]12` reads 0.453 (inactive); that for `C[C@@H]1C=CCC(=O)OC[C@H](C)C(=O)N[C@@H](Cc2ccccc2)C(=O)OC1`, -1.23 (inactive); that for `Cc1ccc2[nH]c3nc(CCCn4ccnc4-c4ccccc4)nnc3c2c1`, 0.892 (inactive). For `CC(CCN1CCc2nc(-c3ccccc3)c(-c3ccccc3)cc2C1)=NO[C@@H](C)c1cc(-c2c(C)cc(C)cc2C)no1`, the z-score was -0.832 (inactive). Regarding `O=C1[C@H]2CCn3c(=O)n(Cc4cc5c(cc4Cl)OCO5)c(=O)n3[C@H]2[C@H](O)[C@@H]2O[C@H]12`, the z-score was 0.529 (inactive). Consider `CCCNC(=O)OC[C@H]1O[C@H](CCON=C[C@@H](NS(=O)(=O)c2ccc(C)cc2)[C@H](C)C=CCC(=O)OC)C=C[C@@H]1Oc1ccc(OC)cc1`, for which the z-score was 0.169 (inactive). Consider `CCN1C(=O)[C@H]2[C@H]3[C@H](O)[C@H](O)CC(=NOCC[C@@H]4C=C[C@H](OC(C)=O)[C@@H](COC(C)=O)O4)[C@@H]3CC[C@H]2C1=O`, for which the z-score was 0.857 (inactive). The result for `COc1ccc(O[C@H]2C=C[C@@H](c3ccccc3)O[C@@H]2COC(=O)CCC(C)=NOC[C@@H](O)COCc2ccco2)cc1` reads 0.104 (inactive); that for `CC(C)[C@@H](OCc1ccccc1)[C@H](C)C=NOC[C@@H](O)[C@H]1O[C@@H]2OC(C)(C)O[C@@H]2[C@H]1O`, 0.0464 (inactive); that for `O=C1C2=CC[C@H]3C(=O)N(Cc4ccccc4)C(=O)[C@H]3[C@H]2[C@H](O)[C@@H]2O[C@H]12`, 0.252 (inactive).

With `COC(=O)[C@H](C)NC(=O)CCC1CC(OC(=O)NCc2ccc3c(c2)OCO3)CC2(CCCC(COC(=O)NCc3ccccc3)O2)O1` (stereo partly specified), the z-score is -0.801 (inactive). Consider `CC(C)CON=C1C[C@@H](O)[C@@H](O)[C@@H]2[C@@H]3C(=O)N(Cc4ccccc4)C(=O)[C@@H]3CC[C@H]12`, for which the z-score is -1.46 (inactive). With `O=C1[C@H]2[C@H]3[C@H](O)[C@H](O)CC(=NO[C@@H]4O[C@H](CO)[C@@H](O)[C@H](O)[C@H]4O)[C@H]3CC[C@H]2C(=O)N1c1ccc(F)cc1F`, the z-score was 1.42 (inactive).

Regarding `CC(=O)OC[C@H]1O[C@@H](ON=C2[C@H]3CCn4c(=O)n(-c5ccccc5)c(=O)n4[C@H]3[C@H](O)[C@@H]3O[C@H]23)[C@H](OC(C)=O)[C@@H](OC(C)=O)[C@@H]1OC(C)=O`, the z-score was 1.56 (inactive). The result for `C#CCCCON=C1C[C@@H](O)[C@@H](O)[C@@H]2[C@@H]3C(=O)N([C@@H](C)c4ccccc4)C(=O)[C@@H]3CC[C@@H]12` reads -0.0365 (inactive). The result for `O=C1[C@H]2[C@H]3[C@H](O)[C@H](O)CC(=NOC[C@@H](O)COCc4ccco4)[C@@H]3CC[C@H]2C(=O)N1C1CCCCC1` reads 0.321 (inactive); that for `C[C@]12CCC3c4ccc(OCC5CO5)cc4CCC3C1CC[C@@H]2O` (stereo partly specified), -0.168 (inactive); that for `CCOC(=O)CCN1C(=O)[C@H]2[C@H]3[C@H](O)[C@H](O)CC(=NO[C@@H]4O[C@H](CO)[C@@H](O)[C@H](O)[C@H]4O)[C@H]3CC[C@H]2C1=O`, 0.132 (inactive). The result for `C=CCOCC1CN2[C@@H](CC[C@@H](C)[C@@H]2c2ccc(Br)cc2)C(=O)O1` (stereo partly specified) reads 1.1 (inactive).

On to `CO[C@H]1COC(=O)[C@H](C)COC(=O)[C@@H](OCc2ccccc2)C=C[C@@H]1C`, for which the z-score is -0.462 (inactive).

On to `CC(C)=NOC(C)CN1CCCc2nc(C)c(C)cc21` (stereo unspecified), for which the z-score is -0.905 (inactive).

For the origin of these results see PubChem BioAssay.
